Only some compounds are listed: those with a hit (about 7.5% of all), similar ones and a draw of the others.
ELG1 genotox = qHTS screen for small molecules that induce genotoxicity in human embryonic kidney (HEK293T) cells expressing luciferase-tagged ELG1 | HEK293T ELG1-luciferase reporter, luminescence, 16 h | Potency, µM (titrated, usually from 46 µM), for the others: at the highest dose activity change, positive = activation, actives largely listed as activators | actives 1.3% (n = 330,000) | AID 504466, 2011; note: % of control where 0% means no effect; nearly all actives have a fitted effect of over 60% in size
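Genotoxicity was scored as increased ELG1-luciferase reporter signal, measured by ONE-Glo luminescence (30 min, room temperature). Compound or vehicle exposure of the HEK293T reporter cells lasted 16 hr at 37°C.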
FLuc modulator = qHTS profiling assay for firefly luciferase inhibitor/activator using purifed enzyme and Km concentrations of substrates (counterscreen for miR-21 project); Luciferin 4-monooxygenase (Photinus pyralis), P08659; actives 6.9% (n = 360,000); Potency, µM (titrated, usually from 57.5 µM), without a hit: at the top dose activity change, negative = inhibition, usual class: inhibitors; purified FLuc, Km substrates, luminescence inhibition;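 note: plate controls were vehicle for no effect and reference inhibitor for full effect; nearly all actives have a fitted effect of over 55% in size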
Target sequence (P08659 whole entry, looked up): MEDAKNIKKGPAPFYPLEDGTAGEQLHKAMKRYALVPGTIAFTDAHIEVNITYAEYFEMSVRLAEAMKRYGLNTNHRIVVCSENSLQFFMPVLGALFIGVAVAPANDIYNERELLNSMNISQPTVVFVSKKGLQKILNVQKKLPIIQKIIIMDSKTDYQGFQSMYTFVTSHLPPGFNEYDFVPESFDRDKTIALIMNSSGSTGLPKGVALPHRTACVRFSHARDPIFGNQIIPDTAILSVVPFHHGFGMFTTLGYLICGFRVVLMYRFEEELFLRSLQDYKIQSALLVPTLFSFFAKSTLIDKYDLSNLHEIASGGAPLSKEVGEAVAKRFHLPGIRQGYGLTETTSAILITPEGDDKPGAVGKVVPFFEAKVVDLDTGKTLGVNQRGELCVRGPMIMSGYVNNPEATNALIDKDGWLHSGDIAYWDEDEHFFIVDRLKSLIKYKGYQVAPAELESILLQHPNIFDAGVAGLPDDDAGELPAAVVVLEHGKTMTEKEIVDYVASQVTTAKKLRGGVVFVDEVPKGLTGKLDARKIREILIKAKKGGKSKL
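Purified P. pyralis luciferase (10nM final) with 10uM D-luciferin and 10uM ATP (Km levels) in 50mM Tris acetate pH 7.5, 10mM Mg acetate, 0.01% Tween-20, 0.05% BSA; qHTS 6-point titration, ~60 µM downward; luminescence read.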
Rab9 prom act = qHTS Assay for Rab9 Promoter Activators; AID 485297, 2010; actives 2.8% (n = 320,000); Potency, µM (series often up to 9.22 µM), inactives show top-dose activation, negative = inhibition, actives largely listed as activators; Huh7 Rab9 promoter-luciferase reporter, luminescence, 24 h; note: % of control where 0% means no effect; nearly all actives have a fitted effect of over 60% in size
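Promoter activation is measured as luciferase luminescence in Huh7 cells stably transfected with a Rab9 promoter–luciferase construct, following 24 h compound exposure at 37 °C and 10 min reagent incubation at ambient temperature.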
NPC1 prom act = qHTS Assay for NPC1 Promoter Activators | Huh7 NPC1 promoter luciferase reporter, 24 h | Potency, µM (doses to about 9.22 µM), without a hit: top-dose activation, usual class: activators | actives 2.4% (n = 320,000); note: % of control where 0% means no effect; nearly all actives have a fitted effect of over 60% in size
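Cells: Huh7 expressing luciferase under the NPC1 promoter, 1500/well. Seeded 2 h, compound added, incubated 24 h at 37 °C. Luciferase reagent, 10 min ambient, then luminescence.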
SMN2 splice up = qHTS Assay for Enhancers of SMN2 Splice Variant Expression; Potency, µM (titrated, usually from 46.1 µM), for inactives: top-dose activity change, positive = activation, usual class: activators; AID 1458, 2008; actives 2.8% (n = 210,000); HEK293 SMN2-luciferase splicing reporter, luminescence, 30-36 h; note: % of control where 0% means no effect; nearly all actives have a fitted effect of over 55% in size
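HEK293 cells carry an SMN2 […]–luciferase reporter in which exon 7 inclusion puts luciferase in frame. Cells were plated 10-12 h before compound addition, then incubated 30-36 h at 37C. ONE-Glo luminescence was read; sodium butyrate at 4.5 mM final served as control.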
Numbers without * were called inactive; [ ] = dose if it differs, or a comment. Calls come from the whole dose curve; as a rule, active = well fitted curve in the direction sought with a large enough effect; inconclusive = small, poorly fitted or top-dose-only effect, or another doubt; inactive = no such curve, though single readings can be large; an effect the other way counts as inactive or inconclusive. Potency is the fitted concentration of half-maximal effect.

Nc1nnc(SCC(=O)Nc2ccc(Cl)cc2)s1 was read as FLuc modulator -1.2%.
`CC(=O)Nc1ccc(N/C=C(\C=O)c2nc3ccccc3o2)cc1` gave ELG1 genotox 0.9%, FLuc modulator 5.7%, Rab9 prom act 18.9% and NPC1 prom act -1.9%.
For CCCc1cc(=O)n2[nH]c(-c3ccccc3)cc2n1 the results were ELG1 genotox inconclusive, FLuc modulator 16.9µM*, Rab9 prom act 2.82µM*, NPC1 prom act 3.98µM* and SMN2 splice up 11.2µM*.
`CCSCCCC(=O)O` gave SMN2 splice up -6.9%[9.22 µM].
Screening N/C(=N\OC(=O)c1ccco1)c1ccc(Cl)cc1 returned ELG1 genotox 7.3µM*, FLuc modulator 23.9µM*, Rab9 prom act inconclusive and NPC1 prom act inconclusive.
Screening CCC(NC(=O)c1cc(COc2ccc(OC)cc2Cl)on1)c1ccncc1 (configuration not stated) returned ELG1 genotox 15.8%, FLuc modulator 12µM*, Rab9 prom act inconclusive and NPC1 prom act 24.7%.
Screening Cc1cnc(NC(=O)C2CCC(C(C)(C)C)CC2)s1 (configuration not stated) returned ELG1 genotox 12.3%, FLuc modulator 19µM*, Rab9 prom act inconclusive and NPC1 prom act 28.1%.
`CC(=O)c1c(C)[nH]c(C(=O)Nc2ccc3c(c2)OCCO3)c1C` gave ELG1 genotox inconclusive, FLuc modulator 4.78µM*, Rab9 prom act 1.26µM*, NPC1 prom act 1.78µM* and SMN2 splice up 5.62µM*.
Screening COc1ccc(OCC(=O)NC(=S)NNC(=O)COc2ccc(Br)cc2Cl)cc1 returned ELG1 genotox -0.3%, FLuc modulator inconclusive, Rab9 prom act 0.2%, NPC1 prom act -2.0% and SMN2 splice up 8.9%.
CCn1cnc2cc(NCc3cccc(OC)c3O)ccc21 was read as ELG1 genotox 18.4µM*, FLuc modulator 12µM*, Rab9 prom act -0.7%, NPC1 prom act -0.2% and SMN2 splice up 12.5%.
Screening Cc1cc(NC(=O)CSc2nc3cc(Cl)ccc3c(=O)n2C(C)C)no1 returned ELG1 genotox 2.5%, FLuc modulator -1.0%, Rab9 prom act -5.6% and NPC1 prom act -3.0%.
Screening CCCCCCSc1ccc(-c2nc3ccccn3c2NCCCC)cc1 returned ELG1 genotox 1.2%, FLuc modulator inconclusive, Rab9 prom act 0.6% and NPC1 prom act -1.0%.
For CCCn1cnc2cc(NCc3ccc(Br)cc3)ccc21 the results were ELG1 genotox inconclusive, FLuc modulator 10.7µM*, Rab9 prom act 3.55µM* and NPC1 prom act inconclusive.
Screening CCCCCn1c(=O)[nH]c2cc(C(=O)N3CCN(c4cccc(Cl)c4)CC3)ccc2c1=O returned FLuc modulator 4.4% and SMN2 splice up 0.3%.
CC(C)C(=O)Nc1ccc(NC(=O)c2ccccn2)cn1 was read as ELG1 genotox inconclusive, FLuc modulator 6.75µM*, Rab9 prom act 0.562µM* and NPC1 prom act 0.708µM*.
Screening O=C(/C=C/c1cccs1)c1ccc(NC(=O)c2ccccc2F)cc1 returned ELG1 genotox 21.7%, FLuc modulator 3.01µM*, Rab9 prom act 20.0%, NPC1 prom act 12.1% and SMN2 splice up 3.7%.
Screening COc1ccc(NC(=O)COC(=O)CCOc2ccccc2C)cc1Cl returned ELG1 genotox -0.2%, FLuc modulator 1.8%, Rab9 prom act -4.2% and NPC1 prom act -0.8%.
Screening Cc1ccc(/C=C/C(=O)Nc2cccc(S(=O)(=O)N3CCOCC3)c2)o1 returned ELG1 genotox -1.3%, FLuc modulator inconclusive, Rab9 prom act -0.6%, NPC1 prom act 6.4% and SMN2 splice up -15.2%.
For Cc1cc(Cl)ccc1OCCCC(=O)NN the results were ELG1 genotox -0.6%, FLuc modulator 3.2%, Rab9 prom act 0.0%, NPC1 prom act -0.3% and SMN2 splice up 2.0%.
CCN(CC(=O)Nc1ccc(NC(C)=O)cc1)C(=O)c1ccc(N2CCC(C)CC2)c([N+](=O)[O-])c1 was read as ELG1 genotox 0.4%, FLuc modulator 16.9µM*, Rab9 prom act -1.4% and NPC1 prom act -1.0%.
For COc1ccc(CCNC(=O)c2ccc(Br)cc2)cc1 the results were ELG1 genotox -0.1%, FLuc modulator inconclusive, Rab9 prom act -2.0% and NPC1 prom act 0.0%.
COc1ccc(OC)c(NC(=O)CSc2nc3ccccc3c(=O)n2CCNC(C)=O)c1 was read as ELG1 genotox -0.4%, FLuc modulator -0.8%, Rab9 prom act -2.4%, NPC1 prom act -2.3% and SMN2 splice up -4.5%.
Screening Cc1nn(-c2ccccc2)c(C)c1CN returned ELG1 genotox 1.6%, FLuc modulator -0.7%, Rab9 prom act -10.0% and NPC1 prom act -3.3%.
Screening COC(=O)c1sc(-c2ccc(C(C)(C)C)cc2)cc1NC(=O)CCC(=O)O returned ELG1 genotox inconclusive, FLuc modulator 1.51µM*, Rab9 prom act 26.9% and NPC1 prom act 23.7%.
For CC(C)N1CC(O)=C(c2nc3ccccc3[nH]2)C1=N the results were ELG1 genotox inconclusive, FLuc modulator 19µM*, Rab9 prom act inconclusive, NPC1 prom act 16.4% and SMN2 splice up 8.8%.
For CCn1cc2c(n1)-c1c(oc(C(=O)Nc3ccc(Br)cc3F)c1C)CC2 the results were FLuc modulator -1.8%.
`CC1Sc2ccc(C(=O)Nc3ncccc3O)cc2NC1=O` (configuration not stated) gave ELG1 genotox inconclusive, FLuc modulator 7.57µM*, Rab9 prom act 0.891µM* and NPC1 prom act 1.26µM*.
`CC(=O)c1cccc(NC(=O)COc2ccccc2)c1` gave ELG1 genotox inconclusive, FLuc modulator inconclusive, Rab9 prom act -5.8%, NPC1 prom act 11.7% and SMN2 splice up -6.3%.
For COc1ccc(-n2nc(C(=O)NCC(=O)NCc3ccccc3OC)c3ccccc3c2=O)c(OC)c1 the results were ELG1 genotox 0.0%, FLuc modulator -0.7%, Rab9 prom act 0.1%, NPC1 prom act 0.5% and SMN2 splice up -4.7%.

Bioassay records: PubChem, National Center for Advancing Translational Sciences (NCATS)
